Results filed as inconclusive are left out. Where a call stands in place of a potency, no number is given. The source made the active and inactive calls. Calls come from the whole dose curve; as a rule, active = well fitted curve in the direction sought with a large enough effect; inconclusive = small, poorly fitted or top-dose-only effect, or another doubt; inactive = no such curve, though single readings can be large; an effect the other way counts as inactive or inconclusive.
Legend:
[1] = biological target: Aldehyde dehydrogenase, mitochondrial (Homo sapiens) (UniProt P05091); test: qHTS for Inhibitors of the Aldehyde Dehydrogenase Family (ALDH2) Primary screen (AID 2061308); note: nearly all actives have a fitted effect of over 55% in size
[2] = biological target: Retinaldehyde dehydrogenase 3 (Homo sapiens) (UniProt P47895); test: qHTS for Inhibitors of the Aldehyde Dehydrogenase Family (ALDH1A3) Primary screen (AID 2061315)

SMILES | Potency [1] | Potency [2]
Cc1cc(C)nc(NC(=S)N2CCN(c3ccc4cnccc4c3)CC2)c1 | inactive | inactive
Cn1cncc1CNc1ncnc2ccc(-c3ccc4c(c3)OCO4)cc12 | inactive | inactive
CC(C)(C)OC(=O)Cc1nnc(-c2cc3ccccc3[nH]2)o1 | inactive | inactive
COc1cccc(C2c3c(ncn(-c4ccccc4Cl)c3=N)Oc3ccc4ccccc4c32)c1 (stereo not given) | inactive | inactive
c1coc(CNc2nc(-c3cccs3)nc3ccccc23)c1 | inactive | inactive
CN1CCCC1CCNc1ncnc2ccc(-c3ccc4c(c3)OCO4)cc12 (stereo not given) | inactive | inactive
COc1ccc(C2=Nn3c(nnc3-c3ccccc3Cl)SC2)cc1OC1CCOC1 (stereo not given) | inactive | inactive
O=C(Cc1ccc(Cl)c(Cl)c1)Nc1ccc([S+](=O)([O-])Nc2ncn[nH]2)cc1 | inactive | inactive
C=C(C)C(=O)O[C@H]1C[C@@](C)(O)C(=O)CC(O)/C(C)=C\[C@H]2OC(=O)C(=C)[C@H]12 (stereo not given in full) | inactive | inactive
Cn1nnnc1Sc1ncnc2scc(-c3ccc(C(=O)OC(C)(C)C)cc3)c12 | inactive | inactive
Cc1cc(-c2nnc3n2CCCCC3)c(C)n1-c1ccncc1 | inactive | inactive
Cc1cccc(CNc2ncnc3ccc(-c4cccc(C)c4)cc23)c1 | inactive | inactive
Cc1ccc(OCCn2c(CCNC(=O)c3cc(N)ccc3N)nc3ccccc32)cc1 | inactive | inactive
O=C(CN1C(=O)N/C(=C\c2cccn2-c2cccc(C(=O)O)c2)C1=O)Nc1ccccc1F | inactive | inactive
Cc1cc(NC(=O)Nc2nnc(-c3ccncc3)s2)ccc1Cl | inactive | inactive
COc1cccc(-c2ccc3ncnc(NCc4ccc5c(c4)OCO5)c3c2)c1 | inactive | inactive
C/C=C/c1ccc(O[C@@H]2O[C@H](CO)[C@@H](O)[C@H](O)[C@H]2O)c(OC)c1 | inactive | inactive
COc1cc(F)c(S(=O)(=O)N2CCN(S(=O)(=O)c3ccc4c(c3)OCCO4)CC2)c(F)c1 | inactive | inactive
C/C=C(\C)C(=O)O[C@H]1C=C(CO)C(=O)[C@H](OC(C)=O)[C@H]1C(C)C | inactive | inactive
COc1cccc(-c2nnc3n2N=C(c2ccccc2OC)CS3)c1 | inactive | inactive

SMILES | Potency [1] | Potency [2]
Cc1cc2c(s1)c1cnn(Cc3ccc(C(C)(C)C)cc3)c(=O)c1n2C | inactive | inactive
CC(=O)Nc1oc(-c2cccc3ccccc23)nc1C#N | inactive | inactive
Cc1csc(CNc2ncnc3ccc(-c4ccc(C(=O)O)o4)cc23)n1 | inactive | inactive
COc1cccc(-c2csc(N3CCC(C(N)=O)CC3)n2)c1 | inactive | inactive
Cc1ccc(OCCn2c(CCNC(=O)c3cccc(C#N)c3)nc3ccccc32)cc1 | inactive | inactive
CCOc1ccc(CCNC(=O)c2cc3sccc3n2Cc2ccncc2)cc1OCC | inactive | inactive
COc1cccc(NC(=O)C(OC(=O)CNC(=O)c2ccccc2)c2ccccc2)c1 (stereo not given) | inactive | inactive
C=C1CCC[C@]2(C)C[C@]3(O)OC(=O)C(C)=C3C[C@@H]12 | inactive | inactive
O=C(NC1CCCc2c1cnn2-c1ccc(F)cc1F)c1cnon1 (stereo not given) | inactive | inactive
COc1ccc(S(=O)(=O)Nc2c(C)cc(C)cc2C)cc1 | inactive | inactive
Nc1ncc(S(=O)(=O)N2CCOCC2)s1 | inactive | inactive
COc1ccc(C2=Nn3c(nnc3-c3ccccc3C(F)(F)F)SC2)cc1O[C@H]1CCOC1 | inactive | inactive
O=C(O)c1ccc(O)c2ncc(-c3n[nH]nc3-c3ccccc3)cc12 | inactive | inactive
Brc1ccc(-c2csc(N3CCCCC3)n2)cc1 | inactive | inactive
COc1ccc(NC(=O)c2cnn3c(C)cc(C)nc23)cc1OC | inactive | inactive
CC1(C)C[C@@H]2C[C@@](C)(CN2S(=O)(=O)c2ccc(C(=O)Nc3ccc(Cl)c(S(=O)(=O)N4CCOCC4)c3)cc2)C1 | inactive | inactive
O=S(=O)(Nc1cccc2cccnc12)c1ccc(Br)cc1 | inactive | inactive
O=C(Nc1ccc(S(=O)(=O)Nc2nccs2)cc1)c1cc(-c2ccccc2)nc2ccccc12 | inactive | inactive
Cc1ccc(-c2ccc(=O)n(CC(=O)N(C)C(C)c3cccs3)n2)cc1 (stereo not given) | inactive | inactive
Cc1cccc(-n2cnc3cc(C(=O)N4CCC(C(F)(F)F)CC4)ccc32)c1 | inactive | inactive

From PubChem BioAssay (NCATS)
